Mdm2 MdmX PPI: inhibitors of human Mdm2/MdmX interaction. O15151+Q00987. SaOS-2 split-luciferase Mdm2/MdmX complementation, luminescence. inhibition, % at 8 µM. hit rate 3% among 330,000;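 active = inhibition of at least 50% at 8 µM in the primary screen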
Target sequence (O15151 whole entry, looked up): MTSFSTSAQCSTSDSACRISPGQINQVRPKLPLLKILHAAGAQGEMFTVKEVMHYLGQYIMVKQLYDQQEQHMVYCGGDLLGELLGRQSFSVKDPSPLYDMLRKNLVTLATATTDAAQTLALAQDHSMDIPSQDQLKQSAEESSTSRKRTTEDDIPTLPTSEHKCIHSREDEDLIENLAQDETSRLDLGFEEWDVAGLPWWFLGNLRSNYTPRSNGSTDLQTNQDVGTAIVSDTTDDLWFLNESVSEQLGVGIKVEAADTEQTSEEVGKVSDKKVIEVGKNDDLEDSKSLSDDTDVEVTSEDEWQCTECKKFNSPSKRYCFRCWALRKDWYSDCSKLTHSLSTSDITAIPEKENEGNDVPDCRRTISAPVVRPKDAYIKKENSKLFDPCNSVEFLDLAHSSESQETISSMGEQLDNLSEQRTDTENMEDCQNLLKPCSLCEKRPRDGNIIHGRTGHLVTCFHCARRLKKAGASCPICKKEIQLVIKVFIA
Target sequence (Q00987 whole entry, looked up): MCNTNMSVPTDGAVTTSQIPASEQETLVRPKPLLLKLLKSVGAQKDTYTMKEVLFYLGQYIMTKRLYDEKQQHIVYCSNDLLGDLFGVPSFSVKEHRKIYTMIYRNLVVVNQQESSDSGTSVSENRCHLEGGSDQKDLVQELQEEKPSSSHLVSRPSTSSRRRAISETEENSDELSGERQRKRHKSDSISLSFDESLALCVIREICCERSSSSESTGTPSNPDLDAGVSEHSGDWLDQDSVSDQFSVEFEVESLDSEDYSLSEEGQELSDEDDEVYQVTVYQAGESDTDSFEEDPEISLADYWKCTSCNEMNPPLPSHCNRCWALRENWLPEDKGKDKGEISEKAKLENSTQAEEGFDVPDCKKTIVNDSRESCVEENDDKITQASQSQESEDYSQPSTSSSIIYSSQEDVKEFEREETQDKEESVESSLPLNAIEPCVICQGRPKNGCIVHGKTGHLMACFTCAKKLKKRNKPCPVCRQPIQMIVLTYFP
CSC inhib: blocks cancer stem cells; cancer stem cell-like cells viability, luminescence; inhibition, % at 7.5 µM; hit rate 1.1% among 300,000; in the data active = inhibition above about 75%; tested in HMLE shEcad cells
PAX8 inh HTS: inhibitors of PAX8 transcriptional activity in RMG-I cells. RMG-I TPO-luciferase reporter, SteadyGlo, 24 h. inhibition, % at 12.6 µM. hit rate 1.2% among 360,000;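 active = mean replicate inhibition at least 60% with every replicate also reaching 60%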;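 note: luciferase light reporting Pax8 driven TPO promoter activity; plate controls were median of neutral control wells for no effect and mitoxantrone controls for full effect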
Beta cell apopt: beta cell apoptosis inhibition; INS-1E cytokine-induced death, ATP luminescence, 48 h; percent of positive-control rescue, neutral wells zero; protection from apoptosis, % (no concentration beside the values); hit rate 0.8% among 300,000;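 active = Every replicate reaches about 75%, or at least half do and their mean reaches it too, limit read from the data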;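 note: 0% = cytokine-treated negative control wells and 100% = positive control rescue; higher means more ATP so stronger rescue from cytokine killing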
Shn3 3UTR inh: reduces Shn3 3'UTR luciferase signal in osteoblasts | Clone20 osteoblast Shn3 3'UTR firefly luciferase, 24 h | hit rate 0.52% among 360,000 | inhibition, % at 12.5 µM | AID 588674;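 active = mean inhibition of at least 75% with every replicate also reaching 75%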;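 note: 0% = median of neutral control wells and 100% = pilot-screen positive control compound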
Gli-Sufu antag: antagonists of Gli-Sufu signaling. AID 588413. hit rate 0.74% among 340,000. Sufu-KO-LIGHT fibroblasts, Gli luciferase reporter luminescence. inhibition, % at 5 µM;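 active = inhibition above about 55%, limit read from the data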;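 note: 0% = DMSO-treated cells and 100% = wells with medium but no cells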
Mdm2-MdmX conf: human Mdm2/MdmX binding inhibition, confirmed | shares compounds with Mdm2 MdmX PPI | luminescent assay | inhibition, % at 8 µM | hit rate 55% among 10,000; in the data active = inhibition above about 40%
Full FLuc ctr: inhibits full-length luciferase, flagging false Mdm2/MdmX hits; shares compounds with Mdm2 MdmX PPI; SaOS-2 full-length luciferase counterscreen, luminescence; inhibition, % at 8 µM; hit rate 77% among 6,200;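 active = mean inhibition at 8 µM reaching about 37%, which flags the compound as non-specific, limit read from the data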;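 note: p53-null SaOS-2 cells with luciferase driven by a doxycycline-inducible promoter; compound on cells about two nights before reading with doxycycline added after day one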
* = called active by the depositor; . = no result given. An excerpt weighted towards active compounds, which were near 4% of everything screened.

SMILES	Mdm2 MdmX PPI	CSC inhib	PAX8 inh HTS	Beta cell apopt	Shn3 3UTR inh	Gli-Sufu antag	Mdm2-MdmX conf	others
CC(C)c1nc(SCC(=O)Nc2ccc(N3CCOCC3)cc2)c2ccccc2n1	53.0*	.	7.1	-6.0	11.3	9.2	12.8
CC(C)(C)OC(=O)NCCCCCNC(=O)c1nc[nH]c1C(=O)NCc1ccc(CNC(=O)OC(C)(C)C)cc1	53.9*	26.7	72.5*	45.5	88.9*	26.6	21.6
CCNC(=O)Nc1ccc2c(c1)C(=O)N(C)[C@@H]1CC[C@H](CC(=O)NCCN3CCCC3)O[C@H]1CO2	.	.	0.7	.	.	.	.
COc1ccc(S(=O)(=O)NCc2ccccn2)cc1NC(=O)c1ccccc1C	52.3*	-6.4	14.6	.	0.3	-7.2	70.8*	Full FLuc ctr=63.3*
Cn1nnnc1Sc1ncnc2scc(-c3ccc(F)cc3)c12	100.0*	35.5	108.1*	-17.9	92.7*	33.6	90.7*	Full FLuc ctr=53.8*
CCN(CC)CCn1c2ccccc2c2nc3ccccc3nc21	-29.4	-5.2	-3.4	30.0	-73.2	-4.3	.
CN1CCN(c2nc(-c3ccccn3)nc3ccccc23)CC1	22.5	-11.5	.	17.1	-5.9	-1.1	.
O=C(N/N=C/c1ccccc1)c1ccco1	17.6	9.7	-45.0	3.5	-49.0	-20.1	.
COc1ccc(CNC(=O)C[C@H]2C[C@H](C(=O)N3CCOCC3)[C@@]3(CCC4CCCC4)c4[nH]c5cc(-c6ccco6)ccc5c4CCN3C2=O)cc1OC	53.1*	.	24.2	.	16.0	7.0	5.2
COC(=O)c1ccc(NC(=O)CNC(=O)c2sc3ccccc3c2Cl)cc1	94.3*	.	3.8	6.1	-6.8	-18.6	49.0*	Full FLuc ctr=93.5*
CCOc1ccc(OCC)c(NC(=O)CN2CCN(c3cccc(C)c3)CC2)c1	18.2	.	.	10.8	25.9	3.3	.
COC(=O)c1ccc(NN=Nc2ccc(C)cc2)cc1	-39.4	-6.9	.	-0.4	-41.3	-98.3	.
COC(=O)c1cc(-c2ccc(Br)cc2)c2c(=O)n(C)c(=O)n(C)c2n1	71.6*	9.0	-13.5	2.3	11.7	11.8	3.6
C[C@H](CO)N1C[C@H](C)[C@H](CN(C)Cc2cccc(O)c2)OCc2cn(nn2)CCCC1=O	.	.	-2.8	.	.	.	.
CC1=CC(=Nc2c(C)n(C)n(-c3ccccc3)c2=O)C=CC1=O	69.0*	10.5	.	3.8	.	.	7.5
C[C@@H]1CN([C@H](C)CO)C(=O)c2cc(-c3cccc(F)c3)cnc2O[C@@H]1CN(C)C(=O)c1cnccn1	.	.	10.8	.	.	.	.
Cc1ccccc1S(=O)(=O)N1CC(=O)N2[C@H](C1)[C@H](c1ccc(C#CCC3CCCC3)cc1)[C@@H]2CO	.	.	20.1	.	.	.	.
Cc1nc2c(-c3ccccc3)c(C)nn2c(C)c1CCC(=O)NCc1ccco1	-11.4	2.2	0.9	3.0	-2.0	3.1	.
CNC(=O)C(=O)NCCN1CCN(C(=O)c2ccc([N+](=O)[O-])cc2)CC1	-3.7	-11.6	-0.6	-0.9	-2.4	2.3	.
CCCC(=O)NC(c1ccc(C(C)C)cc1)c1ccc2cccnc2c1O (stereo unspecified)	80.3*	99.4*	95.3*	.	90.9*	.	88.1*	Full FLuc ctr=21.2
CCOc1ccc(S(=O)(=O)NCc2ccncc2)cc1NC(=O)c1ccccc1F	66.5*	8.3	10.4	-0.5	44.3	0.0	8.3
COCCN1CCN(c2cc(-c3ccccc3)nc3cc(-c4cccc(F)c4)nn23)CC1	51.0*	21.6	.	67.6	9.6	6.0	22.9
Fc1ccc(-c2csc3ncnc(N4CCc5ccccc5C4)c23)cc1	51.4*	47.8	69.7*	-0.1	35.8	15.9	26.9
N#CC(c1cccc(Cl)c1)c1ccc2c(C(F)(F)F)cc(C(F)(F)F)nc2n1 (stereo unspecified)	98.1*	107.1*	.	114.1*	87.6*	88.4*	94.0*	Full FLuc ctr=57.2*
Brc1ccc(C2=Nn3c(nnc3-c3n[nH]c4c3CCC4)SC2)cc1	80.2*	69.4	.	8.8	-24.2	47.4	79.5*	Full FLuc ctr=72.5*
SMILES	Mdm2 MdmX PPI	CSC inhib	PAX8 inh HTS	Beta cell apopt	Shn3 3UTR inh	Gli-Sufu antag	Mdm2-MdmX conf	others
CO[C@H]1CN(C)C(=O)c2cc(NC(=O)c3ccccc3)ccc2OC[C@H](C)N(CC2CC2)C[C@H]1C	.	.	4.1	.	.	.	.
COCC(=O)N1[C@@H](CO)[C@@H](c2ccccc2)C12CN(Cc1ccccc1)C2	.	.	-11.8	.	.	.	.
Cc1ccc2ccc(C(Nc3ccccc3)c3ccc(Cl)cc3)c(O)c2n1 (stereo unspecified)	.	.	53.1	.	.	.	.
N/C(=N\c1nc(CSc2ccccn2)cc(=O)[nH]1)Nc1ccc(Cl)cc1Cl	63.8*	.	-2.3	5.2	1.9	2.4	1.9
CCC(=O)NC(c1cc(Cl)c2cccnc2c1O)C1CC1 (stereo unspecified)	52.8*	32.1	65.6*	103.5*	77.9	42.3	47.0*	Full FLuc ctr=18.4
O=C(/C=C/c1ccc(NC(=O)c2ccccc2-c2ccccc2C(=O)O)cc1)c1ccccc1	2.0	14.4	-2.0	-3.5	-8.1	0.3	.
C[C@@H]1CCCCO[C@H](CN(C)Cc2ccc(C(=O)O)cc2)[C@H](C)CN([C@@H](C)CO)C(=O)c2cc(NC(=O)Nc3ccc4c(c3)OCO4)ccc2O1	.	.	-3.2	.	.	.	.
COc1cccc(NC(=O)CCCOc2cc(=O)n(C)c3ccccc23)c1	28.8	-20.4	.	3.7	5.8	-3.5	.
O=C(C[C@H]1C=C[C@@H](NS(=O)(=O)c2ccccc2)[C@H](CO)O1)NCc1ccc(Cl)c(Cl)c1	.	.	16.7	.	.	.	.
COc1cc(-c2c(C#N)c(N)nc3c2c(C)nn3-c2ccc(C)c(C)c2)cc(OC)c1OC	45.2	12.3	.	14.3	31.6	11.8	.
C/C(=N\NC(=O)c1ccc(Cl)cc1)c1cccc(NC(=O)c2cccnc2)c1	-10.9	19.9	-12.1	0.4	-50.1	-39.1	.
O=C(Oc1c(-c2ccccc2)oc2ccccc2c1=O)c1ccccc1	84.9*	14.1	.	9.3	-8.8	-17.2	61.4*	Full FLuc ctr=18.4
C/C(=N\NC(=O)c1ccc(O)cc1)c1cccc(NC(=O)c2ccc(Cl)cc2)c1	58.3*	22.4	-62.9	-3.1	-56.2	-38.2	-2.6
Cc1cccc(-c2cc(C(=O)Nc3ccc4c(c3)OCCO4)c3ccccc3n2)c1	27.2	-5.9	.	20.8	13.6	6.2	.
O=C(Nc1cccc(-c2ccc(N3CCCCC3)nn2)c1)C(F)(F)F	60.3*	32.4	94.7*	24.4	81.9	19.5	44.9*	Full FLuc ctr=74.4*
COc1ccccc1C/C(N)=N/OC(=O)c1cccc([N+](=O)[O-])c1C	56.7*	-3.1	-10.7	11.8	-12.3	-6.3	35.8	Full FLuc ctr=102.1*
COc1ccc(-c2cc(N)n(S(=O)(=O)c3c(F)c(F)c(F)c(F)c3F)n2)cc1OC	81.4*	41.5	.	92.9*	83.0	10.1	100.0*	Full FLuc ctr=-0.7
CO[C@H]1CN(C)C(=O)c2ccc(NC(C)=O)cc2OC[C@@H](C)N(CC2CCCCC2)C[C@@H]1C	.	.	-2.8	.	.	.	.
O=c1[nH]c(N/N=C/c2ccccc2Br)nnc1-c1ccccc1	13.2	26.1	-22.3	7.8	-4.9	-3.6	.

High-throughput results as filed in PubChem BioAssay.
